Calls of active or inactive are those of the source. How the calls were made is not given here.
Test: HDAC Secondary Assay for qHTS Assay for Epigenetic Modulators
Conditions: HeLa nuclear extract HDAC activity, fluorogenic substrate, 20 min; at 48 µM; stronger effect = lower value
Source text: NIH Molecular Libraries Screening Centers Network [MLSCN] NIH Chemical Genomics Center [NCGC] MLSCN Grant: 1 X01 MH079860-01 Assay Provider: Elisabeth D. Martinez, University of Texas SW Medical Center NCGC Assay Overview: This secondary assay characterizes selected actives identified in the qHTS of the Locus Derepression (LDR) assay (PubChem AID 597). The LDR assay detects the derepression of a GFP reporter that is stably integrated in a region of the genome of murine c127i mammary cells that is presumably silenced. Compounds that cause derepression of the locus to express GFP are identified by enumerating GFP positive cells using a laser-scanning microplate cytometer. Selected LDR actives were assayed for inhibition of histone deacetylase (HDAC) activity in HeLa nuclear extracts using a HDAC fluorometric kit (AK-500, Biomol International LP). This assay uses a substrate containing an acetylated lysine side chain that is deacetylated by HDAC enzymatic activity to generate a fluorophore.
NCGC Assay Protocol Summary HeLa nuclear extracts and acetylated profluorescent substrate were incubated with vehicle, 0.5 uM TSA, or 48 uM indicated LDR compound for 20 min at ambient temperature and fluorescence was measured. Background-subtracted activity was expressed as a percent of uninhibited extract. Tests were performed in 25 uL volume in 384-well black plates using the HDAC assay kit AK-500 (Biomol International LP). For further details, see R.L. Johnson, W. Huang, A. Jadhav, C.P. Austin, J. Inglese, E.D. Martinez, A Quantitative High-Throughput Screen Identifies Potential Epigenetic Modulators of Gene Expression, Analytical Biochemistry (2007), doi: 10.1016/j.ab.2007.12.028

SMILES | remaining HDAC activity
COc1ccc(C(NC(=O)C(C)C)c2ccc3cccnc3c2O)cc1 (stereo not drawn) | 106% (inactive)
CC(C)C(=O)NC(c1ccco1)c1cc([N+](=O)[O-])c2cccnc2c1O (stereo not drawn) | 112% (inactive)
CC(C)C(=O)NC(c1ccco1)c1ccc2cccnc2c1O (stereo not drawn) | 108% (inactive)
CN1CCN(Cc2cc(Cl)c3cccnc3c2O)CC1 | 109% (inactive)
CN(C)C(=O)CSc1cccc2cccnc12 | 111% (inactive)
O=Nc1ccc(O)c2ncccc12 | 84% (inactive)
O=C(CSc1cccc2cccnc12)NCc1ccccc1 | 96% (inactive)
CC(/C=C/C(=O)NO)=C\[C@@H](C)C(=O)c1ccc(N(C)C)cc1 | 1% (active)
O=C(CSc1cccc2cccnc12)N1CCCC1 | 120% (inactive)
CCN(CC)c1ccc2cc(-c3nc4ccccc4[nH]3)c(=O)oc2c1 | 112% (inactive)
CCN1CSC(=S)N(CC)C1 | 103% (inactive)
CN1C(=S)SC(c2ccccc2)N(C)C1c1ccccc1 (stereo not drawn) | 107% (inactive)
CC(C)C(=O)NC(c1ccc(N(C)C)cc1)c1ccc2cccnc2c1O (stereo not drawn) | 99% (inactive)

Reference: PubChem BioAssay AID1035 (National Center for Advancing Translational Sciences (NCATS), 2008)
